Sampled rows, rich in hits. Any-hit rate of the full collection: about 13%.
Pf growth 96h – P. falciparum growth inhibition at 96 hours | P. falciparum luciferase reporter growth, 96 h | 6.9% of 320,000 active | Potency, µM (highest dose often 28.7 µM), without a hit: top-dose activity change, negative = inhibition, actives largely listed as inhibitors | AID 504834; further: potency means the concentration at half of the fitted maximal effect
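Cell-based qHTS: luciferase-tagged P. falciparum in erythrocytes (2% hematocrit, 0.05% parasitemia final) incubated with compounds for 96 hours, 37 C, 5% CO2; luciferase detection reagent then added and luminescence measured.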
Pf growth 48h – P. falciparum growth inhibition at 48 hours (one generation); Potency, µM (titrated, usually from 28.7 µM), inactives show at the top dose activity change, negative = inhibition, hits mostly inhibitors; P. falciparum luciferase growth in erythrocytes, 48 h; AID 504832; 5.9% of 310,000 active; further: potency means the concentration at half of the fitted maximal effect
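Parasite viability was followed by luminescence of a genomically integrated firefly luciferase. Cultures held 0.1% parasitemia at 2% hematocrit (final), incubated under 5% CO2 at 37 C.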
HCMV antiviral – blocks human cytomegalovirus replication; HFF cells, HCMV-luciferase reporter, 72 h; stronger effect = lower value; activity change, negative = inhibition, % at 57.5 µM; 4.5% of 410,000 active; in the data active means activity change below about -60%; inconclusive means no clear call, values can overlap the other calls; inactive means above about -39%
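After 16 h attachment at 37C, HFF cells received test compound and HCMV-luciferase (1 PFU/cell); reporter luminescence read 72 h later, data normalized against buffer-only and known inhibitor Salinomycin.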
HCV inhibitor – blocks hepatitis C virus. Huh7.5.1 HCVcc-Cre infection, luciferase reporter, 44 h. Potency, µM (top dose mostly 41.8 µM), without a hit: at the top dose activity change, negative = inhibition, actives largely listed as inhibitors. 3.4% of 340,000 active; further: potency means the concentration at half of the fitted maximal effect
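Whole-lifecycle infectious HCVcc-Cre system; cells 1,000/well, compound then virus (~0.5 moi) added 4 h after plating, 44 h culture. Luciferase read 15 sec following 15 min substrate incubation, room temp.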
The depositor's hits bear a star; [ ] = dose if it differs, or a comment. Unless noted, the call rests on the fitted dose curve; in most records, active means well fitted inhibition curve with a large enough effect; inconclusive means small, poorly fitted or top-dose-only effect, or another doubt; inactive means no such curve, though single readings can be large or run the other way. On the % scale 0 is the no-effect control and ±100 the full control effect.

What do the screens show for `COc1ccc2c(c1)c1ncn(Cc3ccc(F)cc3)c(=O)c1n2C`?
Pf growth 96h: inconclusive; Pf growth 48h: -11%; HCMV antiviral: 29; HCV inhibitor: inconclusive

Results for CCc1ccc(NC(=O)CSc2nc3ncccc3[nH]2)cc1 ?
HCMV antiviral: -11

Results for Cc1ccc(CNC(=O)Nc2nnc([C@@H]3C[C@H](O)[C@@H](CO)O3)s2)cc1 ?
HCMV antiviral: 0

What do the screens show for `O=C(Cc1cccc(NC(=O)C2CCN(C(=O)C3CCCC3)CC2)c1)Nc1cccc(C(=O)N2CCCCC2)c1`?
HCMV antiviral: -10; HCV inhibitor: -16%[8.37 µM]

Results for CCC(=O)c1cc2c(cc1NC(=O)c1ccccc1F)OCCO2 ?
HCMV antiviral: -14

How did Cc1nc(NC(=O)c2ccccc2)sc1-c1csc(Nc2ccc(F)cc2)n1 do in these assays?
Pf growth 96h: 3.7µM*; Pf growth 48h: inconclusive

Results for Cc1nn(-c2ccccc2)c2nc(-c3cccs3)cc(C(=O)NN)c12 ?
Pf growth 96h: inconclusive; Pf growth 48h: -17%; HCMV antiviral: inconclusive; HCV inhibitor: inconclusive

Results for CCn1c(SCc2ccc(C#N)cc2)nnc1-c1ccc(S(=O)(=O)N2CCCCC2)cc1 ?
Pf growth 96h: -2%; Pf growth 48h: 1.5µM*; HCMV antiviral: -70*; HCV inhibitor: 7.9µM*

How did COc1cc2c(C#Cc3cccnc3)c(-c3ccsc3)oc(=O)c2cc1OC do in these assays?
HCMV antiviral: -33; HCV inhibitor: 6.3µM*

What do the screens show for `CCCc1nnc(NC(=O)c2ccc(S(=O)(=O)N(C)c3ccccc3OC)cc2)s1`?
Pf growth 96h: 13µM*; Pf growth 48h: 10µM*; HCMV antiviral: 0; HCV inhibitor: 4%

What do the screens show for `Cc1ccsc1CN1CCc2nc(Nc3ccccc3)ncc2C1`?
HCMV antiviral: 55

How did O=C(C1CCCN(S(=O)(=O)c2cccc3nsnc23)C1)N1CCN(c2ccccc2)CC1 (centres undefined) do in these assays?
HCMV antiviral: -40

How did CCN(CC)c1ccc(/C=N/Nc2nc3ccccc3[nH]2)c(O)c1 do in these assays?
Pf growth 96h: 1.2µM*; HCMV antiviral: -98*; HCV inhibitor: 5.6µM*

Results for O=C(Nc1cccc(-c2csc(Nc3ccc(Cl)cc3)n2)c1)c1cccc(C(F)(F)F)c1 ?
Pf growth 96h: inconclusive; Pf growth 48h: inconclusive; HCMV antiviral: -33; HCV inhibitor: 3.2µM*

How did Cc1ccc(C)c(N2CCN(C(=O)c3cc4c(=O)n(Cc5cccs5)ccc4nc3C)CC2)c1 do in these assays?
HCMV antiviral: 0

How did COc1ccccc1N1CCN(C(=O)Cn2ncc3ccsc3c2=O)CC1 do in these assays?
HCMV antiviral: 0

Results for CN(C)S(=O)(=O)c1ccc(C(=O)Nc2ccccc2[N+](=O)[O-])cc1 ?
Pf growth 96h: 0%; Pf growth 48h: 29%; HCMV antiviral: -65*; HCV inhibitor: 2%

How did O=C(Cn1cnc2c(nnn2-c2ccc(F)cc2)c1=O)NCC1CCCO1 (centres undefined) do in these assays?
Pf growth 48h: 11%; HCMV antiviral: 51; HCV inhibitor: -1%

How did O=c1[nH]cc(F)c(=O)[nH]1 do in these assays?
Pf growth 96h: 4.7µM*; Pf growth 48h: 6.6µM*; HCMV antiviral: inconclusive; HCV inhibitor: -24%[8.37 µM]

How did O=C(NCc1ccccn1)Nc1ccc(Br)cc1 do in these assays?
Pf growth 96h: 1.7µM*; Pf growth 48h: 13%; HCMV antiviral: 1; HCV inhibitor: 17%

What do the screens show for `COc1ccc([C@H]2CC(=O)C=C(c3ccccc3-c3ccccc3)C2)cc1`?
Pf growth 96h: 13µM*; Pf growth 48h: inconclusive; HCMV antiviral: 16; HCV inhibitor: inconclusive

How did Nc1c(S(=O)(=O)c2cccs2)c2nc3ccccc3nc2n1CC1CCCO1 (centres undefined) do in these assays?
Pf growth 96h: 15%; Pf growth 48h: inconclusive; HCV inhibitor: 16%

What do the screens show for `Cc1cc(C)nc(-n2ncc3c2CC(c2cccc(Cl)c2)CC3=O)n1` (centres undefined)?
Pf growth 96h: 4.1µM*; Pf growth 48h: inconclusive; HCMV antiviral: -89*; HCV inhibitor: -10%

Compound activity: PubChem, National Center for Advancing Translational Sciences (NCATS)
